Source: PubChem BioAssay (several laboratories)
eIF4H inh – human eIF4H binding inhibitors, primary screen, translation initiation inhibitor project, biochemical, uHTS, fluorescence polarization | eIF4H fluorescence polarization binding assay | inhibition, % at 35 µM | 0.94% of 290,000 active | AID 2012, 2009;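 note: calls also rest on retests at 20 µM and on dose response follow-up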
MLLE-PAM2 inh – inhibitors of PABP1 MLLE–PAM2 peptide binding, primary screen, biochemical, fluorescence polarization, FITC-PAM2, GST-MLLE; 0.36% of 360,000 active; AID 588489, 2011; Polyadenylate-binding protein 1 (Homo sapiens), P11940; inhibition, % at 20 µM; in the data active = inhibition above about 35%, passing the limit was not always enough
Target sequence (P11940 whole entry, looked up): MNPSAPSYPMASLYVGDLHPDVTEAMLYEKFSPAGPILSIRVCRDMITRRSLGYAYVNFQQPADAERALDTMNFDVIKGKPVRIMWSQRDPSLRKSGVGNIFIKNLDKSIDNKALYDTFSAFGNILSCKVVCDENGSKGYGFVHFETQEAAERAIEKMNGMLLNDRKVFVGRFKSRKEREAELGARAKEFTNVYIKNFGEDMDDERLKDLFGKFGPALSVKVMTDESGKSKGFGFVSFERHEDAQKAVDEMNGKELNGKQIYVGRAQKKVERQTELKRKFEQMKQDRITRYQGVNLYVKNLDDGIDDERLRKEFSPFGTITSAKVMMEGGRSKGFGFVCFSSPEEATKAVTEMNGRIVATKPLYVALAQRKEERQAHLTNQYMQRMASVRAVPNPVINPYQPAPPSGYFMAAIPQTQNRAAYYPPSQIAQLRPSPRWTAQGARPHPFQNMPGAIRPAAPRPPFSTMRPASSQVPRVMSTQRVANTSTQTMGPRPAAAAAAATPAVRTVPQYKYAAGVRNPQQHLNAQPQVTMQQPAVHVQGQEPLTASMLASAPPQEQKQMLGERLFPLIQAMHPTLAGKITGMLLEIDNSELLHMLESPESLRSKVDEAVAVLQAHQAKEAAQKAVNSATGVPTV
GRK2 inh – compounds blocking aptamer binding on GRK2 – biochemical, human GRK2, bead flow cytometry, HTS, primary screen. Beta-adrenergic receptor kinase 1 (Homo sapiens), P25098. FAM-aptamer displacement from GRK2. inhibition of aptamer binding, % at 10 µM. 0.59% of 330,000 active. AID 488847, 2010;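 active = inhibition of aptamer binding above 40%, roughly 3 SD of noise, on plates passing a quality check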;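 note: median bead fluorescence of bound FAM aptamer so fluorescent compounds give negative values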
PERK inh – block of dimerizer-induced PERK translation repression, primary screen, PERK inhibitor project, CHO PERK-DD cells, SEAP luminescence, HTS | CHO PERK-DD fusion, SEAP luminescence translation reporter | inhibition, % at 5.6 µM | 0.17% of 220,000 active;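 active = inhibition above the mean inhibition of all tested compounds plus 3 SD, set separately per screening campaign, cut at about 2.9% in these data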;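 note: PERK kinase domain activated by AP20187 dimerizer at 100 nM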
PABP polyA inh – PABP poly(A) RNA binding inhibitors, primary screen, biochemical, fluorescence polarization, uHTS; Polyadenylate-binding protein 1 (Homo sapiens), P11940; inhibition, % at 35 µM; 1% of 290,000 active; AID 2014, 2009;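 note: calls also rest on retests at 20 µM and on dose response follow-up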
Numbers stand for hits; . = inactive; ? = inconclusive; / = not tested or not shown; + = active, no number. Sampled rows, rich in hits. Any-hit rate of the full collection: about 1.9%. Unless noted, the rule behind the calls is not given here.

SMILES | eIF4H inh | MLLE-PAM2 inh | GRK2 inh | PERK inh | PABP polyA inh
CC(=O)COC(=O)C1=NN(c2ccccc2)C(=O)CC1 | . | . | . | / | .
Cc1cc(C)cc(C(=O)NCC(=O)OCC(=O)N2c3ccccc3NC(=O)C2(C)C)c1 | 76.0 | . | . | . | +
COc1cccc(C2=NO[C@@H]3C(=O)N(Cc4ccccc4)C(=O)[C@H]23)c1OC | . | . | . | . | .
CN1CCN(C(=S)NC(=O)c2ccccc2Cl)CC1 | . | . | . | / | .
COCCCN1C(=O)/C(=C\c2ccc3c(c2)OCO3)C(C(=O)OC)=C1C | . | . | . | 3.2 | .
Cn1c(=O)[nH]c(=O)c2c1nc(SCC(=O)O)n2CCc1ccccc1 | . | . | . | . | .
Cc1cc(C=O)c(C)n1-c1cc(C(=O)O)cc(C(=O)O)c1 | . | . | . | . | .
COc1cc(CC2COC(c3ccc(O)c(OC)c3)C2COC(C)=O)ccc1O (stereo not given) | 90 | . | . | / | 55
COc1cc2c(cc1OC)CN(C(=O)CSC1=NCCS1)CC2 | / | . | / | / | /
Cc1cccc(Nc2nnc(SCC3CCCCO3)s2)c1C (stereo not given) | 1.8 | . | . | . | .
Cc1ccc(-n2nnnc2-c2ccccc2Br)cc1 | / | . | / | / | /
COc1ccc2nc3cccc(OC)c3nc2c1 | . | . | . | . | .
Cc1cc(C(=O)CSc2nn3c(=O)c(C(C)(C)C)nnc3s2)c(C)n1C | 38 | . | . | . | 101
O=C(CN1CCCc2ccccc21)NC(=O)NCc1ccccc1 | . | . | . | . | .
CN1C[C@@H]2[C@@H]3C(=O)N(Cc4ccccc4)C(=O)[C@@H]3[C@](Cc3ccccc3)(C1=O)N2C(=O)c1ccc(Br)cc1 | / | . | / | / | /
COc1ccc(/C=C2\SC(=S)N(CCCC(=O)Nc3ccccc3C(=O)O)C2=O)cc1OC | . | . | . | / | 34.4
CCc1nc2oc3cc(OC)ccc3c(=O)c2c(=O)n1Cc1ccco1 | 51.7 | . | . | . | 70.7
COc1ccccc1NC(=O)Cn1c(CCC(=O)O)ccc1-c1ccccc1 | . | . | . | . | .
Cc1cccc(NC(=O)C2C3CCC4C(CCC32)C4(Cl)Cl)c1 (stereo not given) | . | . | . | . | .
O=C(N/N=C/c1ccco1)c1cccc(NC(=O)c2cccc(Cl)c2)c1 | . | . | . | / | .
CCc1c(O)nc(SCc2nc3ccccc3c(=O)[nH]2)[nH]c1=O | + | 39.5 | . | . | 53.8
Cc1ccc(S(=O)(=O)C(C#N)c2nc3ccccc3nc2N2CCN(C)CC2)cc1 (stereo not given) | ? | . | . | . | .
Cc1ccc2oc(-c3ccc(NC(=O)c4ccncc4)cc3O)nc2c1 | . | . | . | . | .
Cc1ccc(C)n1-c1cccc(C(=O)O)c1 | 91 | / | 96 | / | 77
OCC(O)CNC(=S)NC1CCCCC1 (stereo not given) | . | 42.4 | . | . | .
SMILES | eIF4H inh | MLLE-PAM2 inh | GRK2 inh | PERK inh | PABP polyA inh
O=c1cc2c(=O)oc3cc(O)c(O)oc3c2c(O)c1O | 92.0 | . | / | . | 95.9
CCOc1ccc(CCNC(=O)CN2C(=O)NC3(CCCC3)C2=O)cc1OCC | . | . | . | / | .
CCCCN1C(=O)NC2NC(=O)NC21 (stereo not given) | . | . | . | . | .
CC(=O)c1nnn(-c2ccc(F)cc2F)c1C | . | . | . | . | .
Cc1c(O)cc2c(c1O)C(=O)CC(c1ccc(O)cc1)O2 (stereo not given) | 95.2 | . | . | . | 45.0
CC(=O)c1nnn(-c2c(F)cccc2F)c1C | . | . | . | 3.1 | .
COc1ccc(C(=O)Nn2c(C)nc3ccccc3c2=O)cc1[N+](=O)[O-] | . | . | . | / | .
CCCOc1ccc(C(=O)NNC(=S)NC(=O)c2cc(-c3ccc(Cl)cc3)nc3ccccc23)cc1 | . | 39 | . | . | .
O=C(N/N=C/c1ccco1)c1cccc(N2Cc3ccccc3C2)c1 | 91.1 | . | . | . | 52.6
COc1ccc(CCn2c(=N)c(S(=O)(=O)c3ccc(C)cc3)cc3c(=O)n4ccccc4nc32)cc1 | ? | . | . | / | 27.8
O=C(O)CC1Sc2ccccc2NC1=O (stereo not given) | . | . | . | . | .
c1cncc(-c2nc3ccccc3o2)c1 | . | . | . | . | 18.6
CCCOc1ncnc2c1[nH]c1ccccc12 | . | . | . | . | .
COc1cccc(CNC(=O)C2CCN(S(=O)(=O)c3ccc(Br)s3)CC2)c1 | . | . | . | / | .
C=CCn1c(SCC(=O)NC(=O)NCc2ccco2)nc2sc(CC)cc2c1=O | 83.7 | . | . | . | 27.7
CN(Cc1ccccc1)C(=O)C1CCN(S(=O)(=O)c2ccc(-n3cnnn3)cc2)CC1 | . | . | . | / | .
Nc1nc(-c2ccccc2)c(-c2ccccc2)n1N | . | . | . | / | 37.4
NC(N)=N/N=C/c1ccc(OS(=O)(=O)c2ccccc2)cc1 | + | . | . | . | .
COc1ccc(-c2coc3c(CN4CCCCC4)c(O)c(CN4CCCCC4)c(O)c3c2=O)cc1 | . | / | 100.0 | . | .
CCN(CC)C(=O)C1=C(C)N(CCCN2CCCC2=O)C(=O)C(CC(=O)NCCCCc2ccccc2)C1 (stereo not given) | / | . | / | / | /
Cc1ccc(C)n1Cc1ccc(C(=O)O)cc1 | 93.0 | . | 88.0 | . | 88.2
O=C(COC(=O)c1cc([N+](=O)[O-])ccc1N1CCOCC1)c1ccccc1 | / | . | . | / | /
Cn1cc(/C=N\O)nc2c(=O)n(-c3ccccc3)c(=O)nc1-2 | . | 37.5 | . | . | .
COc1ccc(-n2nc(C(=O)N3CCC(N4CCCCC4)CC3)c3c4ccccc4n(C)c3c2=O)cc1 | . | . | . | / | .
Cn1nc(C(F)(F)F)c(-c2ccccc2)c1NC(=O)CCC(=O)O | . | . | . | 3.5 | .
SMILES | eIF4H inh | MLLE-PAM2 inh | GRK2 inh | PERK inh | PABP polyA inh
CCOC(=O)Cc1ccc(Nc2nc(NCCOC)nc3ccsc23)cc1 | / | . | / | / | /
CCc1c(C(=O)NN2C(=O)C3CCCCC3C2=O)csc1C (stereo not given) | . | . | . | . | .
O=C(N/N=C/c1ccc([N+](=O)[O-])o1)c1cc(-c2ccc(-c3ccccc3)cc2)nc2ccccc12 | . | . | . | . | .
O=C(O)CNC(=O)CC1S/C(=N/N=C2\CSC(=O)N2)NC1=O (stereo not given) | . | 42 | . | . | .
Cn1c(=O)c2[nH]c(C(O)c3ccc(Cl)cc3)nc2n(C)c1=O (stereo not given) | / | . | / | / | /
Cc1ccc(S(=O)(=O)/C(C#N)=C/c2c(N3CCN(Cc4ccccc4)CC3)nc3ccccn3c2=O)cc1 | ? | . | . | / | 43.1
CCC(C)(C)n1nnnc1C(c1cc2ccc(OC)cc2[nH]c1=O)N1CCc2ccccc2C1 (stereo not given) | . | 71.5 | . | . | .
